From PubChem
PLC-beta3 inh = inhibitors of human phospholipase C beta3. Q01970. Purified PLC-beta3, fluorogenic substrate, fluorescence. inhibition, % at 12.2 µM. actives 0.18% (n = 370,000); in the data active = inhibition above about 11%;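 also: 0% = median of compound wells on plate and 100% = full blocker control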
proKLK7 act = activators of human kallikrein-7 zymogen; purified proKLK7, EDANS-DABCYL substrate fluorescence; 100% is mature enzyme control, 0% vehicle; activation, % at 7 µM; actives 0.9% (n = 370,000);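 active = activation above the mean of all tested compounds plus 3 SD, computed per campaign excluding outliers beyond control limits, cut at about 13% in these data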
PLC-gamma1 inh = PLC-gamma1 (human) inhibition, primary screen; P19174; purified PLC-gamma1, fluorogenic substrate, fluorescence; inhibition, % at 12.2 µM; actives 0.84% (n = 370,000); AID 720700; in the data active = inhibition above about 9.5%
ADAM10 inh = ADAM10 inhibition, QFRET primary screen; actives 0.62% (n = 370,000); O14672; AID 720582; inhibition, % at 7 µM; recombinant ADAM10, EDANS/DABCYL FRET peptide cleavage, 3 h;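 active = inhibition above a per-campaign cutoff equal to the mean of compounds falling between control-based bounds plus 3 SD, cut at about 20% in these data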;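 also: 0% = DMSO wells while the 100% control is not disclosed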
ADAM17 inh = inhibits human ADAM17. P78536. recombinant ADAM17, EDANS/DABCYL FRET peptide cleavage. inhibition, % at 6.95 µM. actives 0.83% (n = 370,000);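 active = inhibition above the mean of compounds lying between control limits plus 3 SD, set per campaign, cut at about 8.5% in these data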;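 also: 0% = DMSO-only wells as the low control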
sPLA2-III inh = Blocks human group III sPLA2 activity | inhibition, % at 12.2 µM | actives 0.56% (n = 370,000) | QFRET BODIPY PC-A2 liposome hydrolysis, fluorescence | Q9NZ20;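 active = inhibition above mean plus 3 SD of compounds lying within the high and low control bounds, cut at about 19% in these data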;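 also: 0% = median of test compound wells and 100% = no enzyme DMSO wells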
Target sequence (Q9NZ20 whole entry, looked up): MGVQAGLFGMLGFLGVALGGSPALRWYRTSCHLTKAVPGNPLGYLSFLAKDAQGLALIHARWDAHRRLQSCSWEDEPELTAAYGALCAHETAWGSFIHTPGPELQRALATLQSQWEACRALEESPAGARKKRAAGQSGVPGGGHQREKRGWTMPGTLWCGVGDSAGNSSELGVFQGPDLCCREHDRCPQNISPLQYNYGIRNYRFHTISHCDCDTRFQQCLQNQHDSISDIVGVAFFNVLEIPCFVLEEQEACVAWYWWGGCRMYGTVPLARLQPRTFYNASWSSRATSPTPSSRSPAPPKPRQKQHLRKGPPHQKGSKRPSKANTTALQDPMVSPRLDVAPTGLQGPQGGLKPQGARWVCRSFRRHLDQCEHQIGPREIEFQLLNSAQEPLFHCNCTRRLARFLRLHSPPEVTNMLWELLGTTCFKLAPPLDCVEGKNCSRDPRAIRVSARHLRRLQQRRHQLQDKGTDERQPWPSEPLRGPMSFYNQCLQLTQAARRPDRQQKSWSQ
proKLK7 act conf = confirmation of human kallikrein-7 zymogen activators. shares compounds with proKLK7 act. purified proKLK7, EDANS-DABCYL substrate fluorescence; scaled: vehicle 0, mature enzyme 100. actives 68% (n = 3,200). activation, % at 7 µM;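 active = activation, as change over the incubation, above the mean of all tested compounds plus 3 SD, cut at about 13% in these data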
EDANS interfere = optically interferes with EDANS-DABCYL signal, flagging KLK7 hits | actives 80% (n = 3,200) | shares compounds with proKLK7 act | activation, % at 7 µM | EDANS-DABCYL substrate fluorescence interference, no enzyme, 4 h; solvent 0%, active enzyme control 100%;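 active = activation above the all-compound mean plus 3 SD, ignoring values outside control-based bounds, cut at about 4.8% in these data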;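 also: value is the 4 h activation minus the activation read at time zero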
EDANS interf = optically interferes with EDANS-DABCYL fluorescence, kallikrein-7 activator counter-screen. shares compounds with proKLK7 act. EDANS-DABCYL peptide fluorescence interference, no enzyme. EC50, µM. actives 20% (n = 250). AID 720493;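 active = compounds that raise the fluorescence signal in this interference counterscreen, with EC50 at or below 10 µM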;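 also: intact quenched peptide substrate alone read at 355 nm excitation and 520 nm emission; signal is fluorescence gain from T0 to T4 after four hours at room temperature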
* hit, by the source's call. Only some compounds are listed: those with a hit (about 3.4% of all), similar ones and a draw of the others.

`COC(=O)[C@]12C[C@H](CC(=O)N3CCCCC3)C(=O)N(CCc3ccc(OC)c(OC)c3)C1=C[C@H](C(C)(C)C)O[C@@H]2C` gave PLC-beta3 inh 4, proKLK7 act 0, PLC-gamma1 inh 2, ADAM10 inh -5, ADAM17 inh -2 and sPLA2-III inh -3.
CN(C)c1ccc(-c2cccc3nccn23)cc1 was read as PLC-beta3 inh inactive, proKLK7 act 40*, PLC-gamma1 inh inactive, ADAM10 inh inactive, ADAM17 inh inactive, sPLA2-III inh 10, proKLK7 act conf 70*, EDANS interfere 60* and EDANS interf >70.
COc1ccc2cc(-c3nc4ccccc4n3C)c(=O)oc2c1 was read as PLC-beta3 inh inactive, proKLK7 act 22*, PLC-gamma1 inh inactive, ADAM10 inh inactive, ADAM17 inh -270, sPLA2-III inh 12, proKLK7 act conf 39* and EDANS interfere 35*.
For C[C@H]1/C=C/CC(=O)N[C@@H](c2ccc3ccccc3c2)[C@@H](C)/C=C/CC(=O)N[C@H]1c1ccc2ccccc2c1 the results were PLC-beta3 inh -7, proKLK7 act 0, PLC-gamma1 inh -1, ADAM10 inh 3, ADAM17 inh -1 and sPLA2-III inh 11.
Screening Cc1cc(=O)oc2c3c(cc(OCC(=O)NCC(=O)N[C@H](C(=O)O)C(C)C)c12)OC(C)(C)CC3 returned PLC-beta3 inh inactive, proKLK7 act 43*, PLC-gamma1 inh inactive, ADAM10 inh inactive, ADAM17 inh inactive, sPLA2-III inh 1, proKLK7 act conf 62* and EDANS interfere 72*.
`Cc1nc(/C=C\C(=O)O)c2cc(C)oc2n1` gave PLC-beta3 inh -351, proKLK7 act 13*, PLC-gamma1 inh -290, ADAM10 inh inactive, ADAM17 inh inactive, sPLA2-III inh 0, proKLK7 act conf 20* and EDANS interfere 22*.
For CN(C)C(=O)c1cccc(-c2cnc3c(NC=O)cc(-c4ccccc4Cl)cn23)c1 the results were PLC-beta3 inh -53, proKLK7 act 2, PLC-gamma1 inh -37, ADAM10 inh -40, ADAM17 inh -16 and sPLA2-III inh -16.
For COc1ccccc1C1C=C(c2ccc(C)cc2)Nc2nnnn21 (stereo not given) the results were PLC-beta3 inh inactive, proKLK7 act 19*, PLC-gamma1 inh inactive, ADAM10 inh -88, ADAM17 inh -33, sPLA2-III inh -15, proKLK7 act conf 22*, EDANS interfere 17* and EDANS interf inactive.
`COc1ccc(NC(=O)Nc2ccc3c(c2)C(=O)N([C@H](C)CO)C[C@H](C)[C@@H](CN(C)C(=O)Nc2ccc(OC)cc2)O3)cc1` gave PLC-beta3 inh 1, proKLK7 act 1, PLC-gamma1 inh 2, ADAM10 inh -7, ADAM17 inh -2 and sPLA2-III inh -5.
`Cn1c(=O)c2cc(NC(=O)CCc3cccnc3)ccc2n1Cc1ccc(F)cc1` gave PLC-beta3 inh -287, proKLK7 act 13*, PLC-gamma1 inh -242, ADAM10 inh inactive, ADAM17 inh -401, sPLA2-III inh -1, proKLK7 act conf 7 and EDANS interfere 14*.
Screening COCCNc1cc(C)nc2c3c(C)cc(C)nc3nn12 returned PLC-beta3 inh inactive, proKLK7 act 81*, PLC-gamma1 inh inactive, ADAM10 inh inactive, ADAM17 inh inactive, sPLA2-III inh -3, proKLK7 act conf 70* and EDANS interfere 63*.
Cc1ccccc1N(CC(=O)NC1CCCC1)C(=O)C1(C)CC(=O)N=C2C=CC(Cl)=CN21 (stereo not given) was read as PLC-beta3 inh -458, proKLK7 act 16*, PLC-gamma1 inh -328, ADAM10 inh inactive, ADAM17 inh inactive, sPLA2-III inh 3, proKLK7 act conf 33* and EDANS interfere 39*.
Screening Cc1oc2c(CN3CCCC3)c(O)ccc2c(=O)c1-c1ccc(Br)cc1 returned PLC-beta3 inh inactive, proKLK7 act 15*, PLC-gamma1 inh inactive, ADAM10 inh inactive, ADAM17 inh -378, sPLA2-III inh -6, proKLK7 act conf 35*, EDANS interfere 30* and EDANS interf >69.
Screening CC1CCN(CCCNC(=O)c2cc3c(s2)-c2ccccc2OC3)CC1 returned PLC-beta3 inh inactive, proKLK7 act 75*, PLC-gamma1 inh inactive, ADAM10 inh inactive, ADAM17 inh inactive, sPLA2-III inh -8, proKLK7 act conf 74* and EDANS interfere 74*.
For Cc1ccc(NC(=O)C2=C(O)c3ccccc3N(C)S2(=O)=O)cc1 the results were PLC-beta3 inh -57, proKLK7 act 51*, PLC-gamma1 inh -42, ADAM10 inh -268, ADAM17 inh -63, sPLA2-III inh -13, proKLK7 act conf 6 and EDANS interfere 9.3*.
Screening Oc1ccc2[nH]cc(CCc3ccccc3)c2c1-c1ccccc1 returned PLC-beta3 inh -6, proKLK7 act 0, PLC-gamma1 inh -2, ADAM10 inh 3, ADAM17 inh 3 and sPLA2-III inh -13.
`Cc1ccc(/C(O)=C2/C(=O)C(=O)OC2c2ccc(Cl)cc2)cc1` (stereo not given) gave PLC-beta3 inh 2, proKLK7 act -1, PLC-gamma1 inh 0, ADAM10 inh 1, ADAM17 inh 1 and sPLA2-III inh 7.
Screening COc1ccc(/C=N/NC(=O)c2c(C)nc3ccc(Cl)cn23)cc1OC returned PLC-beta3 inh -28, proKLK7 act -1, PLC-gamma1 inh -15, ADAM10 inh -1, ADAM17 inh -8 and sPLA2-III inh 6.
Screening COc1ccc(Cl)cc1C(=O)Nc1nc2ccccc2[nH]1 returned PLC-beta3 inh -184, proKLK7 act 27*, PLC-gamma1 inh -132, ADAM10 inh -281, ADAM17 inh -133, sPLA2-III inh 1, proKLK7 act conf -3 and EDANS interfere -15.
Screening COc1cc2ccc(=O)oc2c(O[C@@H]2O[C@H](CO)[C@@H](O)[C@H](O)[C@H]2O)c1O returned PLC-beta3 inh inactive, proKLK7 act 68*, PLC-gamma1 inh inactive, ADAM10 inh inactive, ADAM17 inh inactive, sPLA2-III inh 9, proKLK7 act conf 69* and EDANS interfere 67*.
CCOC(=O)N1CCN(C(=O)C[C@H]2C[C@@]3(C(=O)OC)C(=C[C@H](COCc4ccccc4)O[C@@H]3C)N(Cc3ccccc3)C2=O)CC1 was read as PLC-beta3 inh -1, proKLK7 act 0, PLC-gamma1 inh -1, ADAM10 inh 4, ADAM17 inh 1 and sPLA2-III inh -7.
For Cc1cc(C)cc(C(=O)OCCN(C)C2CN(Cc3cn(Cc4ccc([N+](=O)[O-])cc4)nn3)S(=O)(=O)C2)c1 (stereo not given) the results were PLC-beta3 inh 2, proKLK7 act 0, PLC-gamma1 inh -1, ADAM10 inh -3, ADAM17 inh 0 and sPLA2-III inh -9.
